AF4-AF9 inh – MLL-AF4/AF9 protein interaction inhibition. inhibition, % at 10 µM. P42568. AlphaScreen, biotin-AF4 peptide binding to FLAG-AF9. 350,000 tested, 0.47% active;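 active = every replicate reaching a set inhibition limit, whatever the replicate mean, cut at about 25% in these data; inconclusive = mean inhibition reaches that limit but some replicates miss it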
Target sequence (P42568 whole entry, looked up): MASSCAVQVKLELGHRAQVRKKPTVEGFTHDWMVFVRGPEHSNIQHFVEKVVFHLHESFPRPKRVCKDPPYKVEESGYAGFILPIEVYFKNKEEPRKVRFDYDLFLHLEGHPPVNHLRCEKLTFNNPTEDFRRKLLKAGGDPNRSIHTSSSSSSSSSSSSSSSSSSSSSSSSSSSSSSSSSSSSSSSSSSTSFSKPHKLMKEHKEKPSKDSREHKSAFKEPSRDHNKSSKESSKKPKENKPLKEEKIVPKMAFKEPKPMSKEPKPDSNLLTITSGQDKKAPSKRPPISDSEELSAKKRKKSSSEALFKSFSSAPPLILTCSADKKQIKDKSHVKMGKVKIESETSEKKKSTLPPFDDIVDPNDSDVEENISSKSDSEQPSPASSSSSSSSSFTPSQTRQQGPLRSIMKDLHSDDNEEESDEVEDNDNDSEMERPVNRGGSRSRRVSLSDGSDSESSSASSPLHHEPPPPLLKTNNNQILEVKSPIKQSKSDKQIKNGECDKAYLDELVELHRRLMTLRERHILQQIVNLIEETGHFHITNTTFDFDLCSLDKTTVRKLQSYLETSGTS
SMARCA2 activ – SMARCA2 function activation, primary screen | 370,000 tested, 1% active | activation, % at 9.1 µM | MG213 cells, MMTV-luciferase reporter, dexamethasone, overnight; in the data active = activation above about 7.8%
FGF22 binding – FGF22 (human) thermal shift binding | Q9HCT0 | activity (Tm shift, normalised), % at 9.99 µM | 340,000 tested, 1.5% active | recombinant FGF22 thermal shift, SYPRO orange fluorescence; percent of sucrose octasulfate shift, DMSO zero | AID 651658;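 active = mean Tm shift, scaled 0 neutral to 100 positive control, at about 1.3% or above, every replicate too, limit read from the data; inconclusive = no clear call, values can overlap the other calls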
esBAF inh – inhibitors of esBAF chromatin remodeling in mouse ES cells; Bmi1-luciferase knock-in reporter, 24 h; 100% = twice the neutral-well signal; reporter increase, % at 12.5 µM; 350,000 tested, 2% active; in the data active = activation above about 40%; inconclusive = no clear call, values can overlap the other calls;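 note: a rise in the Bmi1 reporter signal indicates esBAF inhibition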
Wnt bcat act – activators of Wnt/beta-catenin signaling; Wnt/beta-catenin reporter cell assay, activator, plate reader; activation, % at 9.35 µM; 300,000 tested, 1.2% active; AID 743398; in the data active = activation above about 30%, passing the limit was not always enough; inconclusive = no clear call, values can overlap the other calls
MITF act – increases MITF-driven TRPM1 promoter luciferase signal; SK-MEL-5 TRPM1-promoter luciferase, 24 h; % of positive control, neutral wells = 0; activation, % at 12.5 µM; 300,000 tested, 0.75% active; AID 588334;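 active = mean activation of at least 80% with every replicate also reaching 80%; inconclusive = mean reaches 80% but some replicate falls short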
Numbers stand for hits; . = inactive; ? = inconclusive; / = not tested or not shown; + = active, no number. Most compounds without a hit are left out; they make up all but 4.3% or so of the library.

SMILES	AF4-AF9 inh	SMARCA2 activ	FGF22 binding	esBAF inh	Wnt bcat act	MITF act
O=C(C[C@@H]1C[C@@H]2c3cc(NC(=O)NC4CCCC4)ccc3O[C@@H]2[C@H](CO)O1)NCCc1ccccc1	.	/	.	.	/	/
COCC#Cc1ccc([C@H]2[C@@H](CO)N3C(=O)CN(C(=O)c4cccnc4)C[C@@H]23)cc1	.	/	/	/	/	/
COC(=O)c1ccccc1S(=O)(=O)N1CCn2cccc2C1C (stereo not drawn)	.	.	43	.	.	.
Cc1cc(C)n2c(Nc3ccc4c(c3)OCCO4)c(-c3ccccc3)nc2n1	/	.	/	.	40.9	/
COc1cccc(Nc2ncnc3c2cnn3-c2cccc(C)c2)c1	/	.	/	56	/	/
COc1ccc2nc3oc(C(=O)N4CCCCC4)cc3cc2c1	/	.	/	?	?	84.0
COc1ccc(NC(=O)Nc2ccc3c(c2)CC(=O)N([C@@H](C)CO)C[C@@H](C)[C@H](CN(C)CC2CCCCC2)O3)cc1	.	/	.	.	/	/
COCC1CCCN(C(=O)c2ccc3oc(CCCc4ccccc4)nc3c2)C1 (stereo not drawn)	.	.	.	.	.	.
COc1ccc(C2OC3=C(Nc4cc(C)c(C)cc4N3)C2=O)cc1 (stereo not drawn)	.	.	.	56.4	.	.
COC(=O)C1CCN(C(=O)c2ccc3nc(-c4cccc(OC)c4)oc3c2)CC1	.	.	.	/	32	.
O=C(/C=C/c1ccc(F)cc1)OCC(=O)c1ccc[nH]1	.	.	.	.	.	.
Fc1cccc(-c2nnn3c2nc(Cl)c2ccccc23)c1	.	.	.	?	40	.
C(#CC1=CCCCC1)CNCC1CC1	/	.	/	/	/	/
C[C@H]1C=C(C(=O)Nc2ccccc2)O[C@@H](OCCCCO)C1	.	/	.	/	/	/
CC1CC(C)CN(C(=O)c2cc3cc(Br)cc(Br)c3o2)C1 (stereo not drawn)	.	.	.	/	.	83
COc1cccc(CN2CCN(Cc3[nH]c4ccccc4c3C)CC2CCO)c1 (stereo not drawn)	.	.	43	/	.	.
COCC1CCN(C(=O)C2CCC(=O)N(C3CCCC3)C2)CC1 (stereo not drawn)	.	.	.	.	.	.
CCCNC(=O)C[C@@H]1CC[C@H]2[C@@H](COC[C@H](O)CN2Cc2ccncc2)O1	.	/	.	.	/	/
CCOc1ccc(NC(=S)Nc2cccc3ccccc23)cc1	.	.	.	.	31.4	.
O=[N+]([O-])c1ccc(-c2ccc(/C=N/Nc3nc(N4CCCCC4)nc(N4CCCCC4)n3)o2)cc1	.	.	.	/	.	.
CCS(=O)(=O)N1CC2(C1)[C@H](c1ccccc1)[C@H](CO)N2CC1CCCC1	.	/	.	/	/	/
CCN(CC)c1ncnc2c1cnn2Cc1ccc(Cl)cc1	.	.	43.3	/	.	.
CC[C@H](CCC(=O)N(c1ccccc1)c1ccccc1)c1ccc(C)cc1	/	.	/	/	/	/
C[C@@H]1CN([C@H](C)CO)C(=O)c2cc(NC(=O)CCC(F)(F)F)ccc2O[C@@H](C)CCCCO[C@H]1CN(C)Cc1ccc(C(=O)O)cc1	.	/	.	.	/	/
C[C@H](CO)N1C[C@H](C)[C@H](CN(C)Cc2cccc(C(=O)O)c2)OCc2cnnn2CCCC1=O	.	/	.	.	/	/
SMILES	AF4-AF9 inh	SMARCA2 activ	FGF22 binding	esBAF inh	Wnt bcat act	MITF act
c1ccc(OCc2nc3ccccc3[nH]2)cc1	/	.	/	50.7	62.0	/
Oc1[nH]c2ccccc2c1/C=N/N1CCCCC1	/	.	/	/	.	.
CCOC(=O)c1sc(NC(C)=O)cc1C	.	.	.	.	.	.
CCCNC(=O)Nc1ccc2c(c1)OC[C@H](C)N(Cc1ccc(-c3ccccn3)cc1)C[C@@H](C)[C@H](OC)CN(C)C2=O	.	/	.	.	/	/
CCn1c(CCl)nc2cc(S(=O)(=O)N3CCOCC3)ccc21	.	.	43.1	.	.	/
Cc1csc(=NC(=O)c2ccccc2)n1C	/	.	/	?	34	/
CCCCOc1ccc(Cc2c(COCC)[nH]c(=S)[nH]c2=O)cc1	.	.	/	.	.	.
O=C(O)C(=Cc1ccncc1)c1cccc2ccccc12	.	.	43.3	.	.	/
COc1cc(C(F)(F)F)ccc1C(=O)NCCc1ccco1	.	.	.	60.0	.	107.0
CCC(=O)Nc1ccc2c(c1)C(=O)N(C)C[C@@H](OC)[C@H](C)CN(Cc1ccccc1)[C@@H](C)CO2	.	/	.	.	/	/
O=C(NC1CCS(=O)(=O)C1)c1cccc(S(=O)(=O)N2CCCC2)c1 (stereo not drawn)	.	.	43	.	.	.
CCOC(=O)c1sc(=NC(=O)c2c(F)cccc2F)n(C)c1C	.	.	.	54	.	.
CCCCSc1nc(C(=O)O)cc(=O)[nH]1	.	.	.	.	38	.
CCN(c1ccccc1)S(=O)(=O)c1ccc(OC)c(NC(=O)c2ccco2)c1	.	.	43.1	.	.	/
CCCCn1cnc2c(SCc3ccccc3)nc(N)nc21	.	.	.	50	.	.
CCn1c(SCC(=O)Nc2cc(C)on2)nc2c(c1=O)SC(C)C2 (stereo not drawn)	/	.	/	.	/	.
O=C(NCCCCNC(=O)c1ccccn1)c1ccccn1	.	.	43.2	.	.	.
O=C(Nc1nc2cc3c(cc2s1)OCCO3)c1ccc([N+](=O)[O-])o1	.	.	.	.	51	.
CCn1c(C)nc2cc(C(=O)N/N=C/c3cccc(O)c3O)ccc21	.	.	.	/	41	.
Cc1ccc(NC(=O)c2nc3nccc(C)n3n2)cc1S(=O)(=O)N1CCCCC1	.	.	.	45	.	.
O=C(c1cccnc1)C1CCCN(Cc2nc(Cc3ccccc3F)no2)C1 (stereo not drawn)	.	.	.	.	.	.
COc1cc(/C=N/NC(=O)c2cccnc2)ccc1OCC(=O)Nc1ccc(C)cc1	.	.	44	/	.	.
C[C@@H]1CCCCO[C@@H](CN(C)Cc2ccncc2)[C@H](C)CN([C@H](C)CO)C(=O)c2cc(NC(=O)Nc3ccc(F)cc3)ccc2O1	/	/	.	.	/	/
CC1CCc2nc(NC(=O)C3CC3)sc2C1 (stereo not drawn)	/	.	/	/	/	.
COc1ccc(NC(=O)c2cc(C(C)C)on2)c(OC)c1	.	.	.	50	.	.
SMILES	AF4-AF9 inh	SMARCA2 activ	FGF22 binding	esBAF inh	Wnt bcat act	MITF act
COc1ccc(-c2cnc3c(c2)C(=O)N([C@@H](C)CO)C[C@H](C)[C@H](CN(C)C(=O)C2CCC2)O3)cc1	.	/	.	.	/	/
O=C(OCc1nc2ccsc2c(=O)[nH]1)c1ccc(Cl)nc1	.	.	.	.	41.3	.
Cc1ccc(-n2nnnc2SCC(=O)Nc2sc(C)c(C)c2C#N)cc1C	.	.	.	.	.	.
C[C@@H]1CN([C@H](C)CO)C(=O)Cc2cc(N(C)C)ccc2O[C@@H]1CN(C)Cc1ccc(-c2ccccc2)cc1	44	/	.	.	/	/
C/C(=C\c1ccccc1)C(=O)NCc1ccco1	.	.	.	/	32	.
COc1ccc(CCNC(=O)c2cc(-c3ccco3)on2)cc1OC	.	.	.	/	103.4	.
C[C@@H]1CN([C@@H](C)CO)C(=O)Cc2cc(NC(=O)Nc3cccc4ccccc34)ccc2O[C@H]1CN(C)Cc1ccncc1	.	/	2.4	.	/	/
O=C(Nc1nc2c(ccc3ccccc32)s1)c1ccco1	/	.	/	.	38	.
Cc1ccc(-c2nc3ccc(Cl)cn3c2Cc2ccccc2C(F)(F)F)cc1	.	.	.	.	.	/

Screens (PubChem)
